Data on 40 compounds can be found in PubChem BioAssay.

A number with no mark means an inactive call. The source made the active and inactive calls. No stated cut-off is given here; in the data, active means inhibition above about 36%; inactive means the rest.

This assay concerns transactivating tegument protein VP16 (Human herpesvirus 1). The assay is described as follows: compounds suppressing VP16-driven luciferase signal – cell-based, luminescence, single concentration, counter-screen for SRC2 inhibitor project (AID 652007). As to conditions: cell-based VP16 transactivation luciferase reporter, at 8.9 µM, stronger effect = higher value.
`O=S(=O)(Nc1cc(Sc2cccc3cccnc23)c(O)c2ccccc12)c1ccccc1`: the inhibition (commonly the relative decrease from the control value, in per cent) was 97.2% (active). The figure for `CC1(C)CC(=O)C/C(=N/Nc2nc3ccccc3s2)C1` is -61.5%. The figure for `CCn1c(C2CCN(S(=O)(=O)c3ccc(OC)cc3)CC2)n[nH]c1=S` is -1.12%.

Regarding `O=C(CCl)N(Cc1ccccc1)c1ccccc1`, the inhibition was 26%. Regarding `Cc1nc2cc(-c3ccccc3)sc2c(=O)n1N`, the inhibition is 22.3%. The same measure for `Cc1cc(C)cc(NC(=O)Nc2cc(S(=O)(=O)N(C)C)ccc2C)c1`: -9.93%; for `O=C(NC(=O)c1ccccc1)Nc1ccccn1`: 4.41%; for `CC(OC(=O)C1=COCCO1)C(=O)Nc1ccc(Cl)cn1` (stereo not given): -6.28%.

As to `CCN1CCN(Cc2ccc(NC(=O)c3cccc(-c4ccc5nc(NC(=O)C6CC6)sc5n4)c3)cc2C(F)(F)F)CC1`, the inhibition is 24.5%. The same measure for `Cc1nc(SCc2ccc(C(=O)O)cc2)nc2c1CCCC2`: 10.8%. Turning to `CCCCCCCCN1C(=O)[C@H](CC(=O)NCCCC)C[C@@]2(C(=O)OCC)CCCC=C12`, the inhibition was -14%.

Turning to `O=C(O)CCC(=O)Nc1ccc(NC(=O)c2ccc(Cl)cc2Cl)c(Cl)c1`, the inhibition is -5.8%. `O=C(c1ccccc1Nc1ccc(SC(F)F)cc1)N1CCCCCC1`: the inhibition was 2.12%. The figure for `O=C(NC(c1ccc(F)cc1)c1ccc2ccccc2n1)C1CCN(CCOc2ccc(F)cc2)CC1` (stereo not given) is -1.57%; for `COc1ccc(S(=O)(=O)Nc2ccc(C)cn2)cc1` it is -11.7%; for `Cn1nnnc1Sc1ncnc2scc(-c3ccc(Br)cc3)c12` it is 25%. The same measure for `COC(=O)Cc1ccc(NC(=O)c2ccccc2Cl)cc1`: -35.8%. With `CN(c1ccc(F)cc1)S(=O)(=O)c1ccc(Cl)c(C(=O)Nc2ccncc2)c1`, the inhibition was -3.83%. The same measure for `CCn1cc(S(=O)(=O)Nc2ccc3c(c2)OCCO3)cn1`: -3.8%; for `CCc1ccc(C(=O)Nc2nc3ccccc3[nH]2)cc1`: -1%. The figure for `NC(Cc1ccc(Cl)cc1)c1csc(NC(=O)NCC2CCCCC2)n1` (stereo not given) is -2.01%. As to `COCc1cc(C)[nH]c(=O)c1C(=O)NC12CC3CC(CC(C3)C1)C2`, the inhibition is 15.4%. For `COc1cc2[nH]c3c(=O)n4c(nc3c2cc1OC)SCCC4`, the inhibition was -66.2%. With `C=CS(=O)(=O)N(Cc1nnn(Cc2ccccc2)c1Br)[C@H](C(=O)OC)C(C)C`, the inhibition is 18.8%.

Regarding `CCOC(=O)C1CCN(c2ncnc3c2cnn3-c2ccc(OC)cc2)CC1`, the inhibition was -22.3%. With `Cc1cccc(NS(=O)(=O)c2ccc(C)c(C(=O)NC3CCN(Cc4ccccc4)CC3)c2)c1`, the inhibition is 8.2%. The same measure for `Cc1cccc(Nc2nc(NCc3ccco3)c3ccccc3n2)c1`: 25.1%; for `COc1cccc(-c2ncn(CCc3ccccc3OC)c2CC(C)C)c1`: -2.53%; for `COc1ccccc1/C=C/C1(C(=O)NC2CCCC2)CC(=O)N1c1ccc(F)cc1` (stereo not given): 19.7%. The same measure for `CC1CCc2c(sc3nc(CSc4ncn[nH]4)[nH]c(=O)c23)C1` (stereo not given): 33%. The figure for `COC(=O)c1c(N)sc(C(=O)NCCc2ccccc2)c1C` is -1.83%.

For the compound `Cc1ccc2c(c1)N(C(=O)CCC(=O)NCCCN1CCN(C)CC1)CC(C)O2` (stereo not given), the inhibition is -11.4%. As for `CCNC(=O)NC(=O)C(C)OC(=O)CCCSc1nc2ccccc2s1` (stereo not given), the inhibition is 14.4%.

Regarding `O=C(CN1C(=O)c2ccccc2S1(=O)=O)c1ccccc1Cl`, the inhibition is 37.8% (active). The figure for `O=C(C(O)c1ccc(Br)cc1)N1CCC(Nc2ccc3[nH]ncc3c2)CC1` (stereo not given) is -4.16%; for `Cn1c(=O)c(=O)n(C)c2cc(S(=O)(=O)Nc3ccc4c(c3)OCCO4)ccc21` it is -4.82%; for `CCC(C)(C(=O)NC1CCCCC1)N(Cc1cccs1)C(=O)CC1NC(=O)NC1=O` (stereo not given) it is -9.62%. For `NC1=NC(=O)/C(=C\c2cccnc2)S1`, the inhibition is -14.6%.

As to `C[n+]1cc2c3c(ccc2c2ccc4cc5c(cc4c21)OCO5)OCO3`, the inhibition is 96% (active). On to `CC(NC(=O)CCc1nnc(-c2ccc(-c3ccccc3)cc2)o1)c1nc2ccccc2[nH]1` (stereo not given), for which the inhibition is 15.2%.
